From PubChem BioAssay AID1220 (Sanford-Burnham Center for Chemical Genomics, 2008)
Out of some 190,000 compounds screened, about 1,300 (0.68%) were called active. No stated cut-off is given here; in the data, active means inhibition above about 50%; inactive means the rest. The full list was thinned out, with actives kept by preference.

What follows are molecules tested against Mannose-6-phosphate isomerase (Homo sapiens) (UniProt P34949) (assay: human PMI inhibitors, high substrate, primary screen, biochemical, fluorescence intensity, high mannose 6-phosphate (AID 1220)). Settings: recombinant PMI enzyme, coupled fluorescence intensity; at 20 µM; stronger effect = higher value.
Chain of Mannose-6-phosphate isomerase (Homo sapiens) (P34949 whole entry, looked up): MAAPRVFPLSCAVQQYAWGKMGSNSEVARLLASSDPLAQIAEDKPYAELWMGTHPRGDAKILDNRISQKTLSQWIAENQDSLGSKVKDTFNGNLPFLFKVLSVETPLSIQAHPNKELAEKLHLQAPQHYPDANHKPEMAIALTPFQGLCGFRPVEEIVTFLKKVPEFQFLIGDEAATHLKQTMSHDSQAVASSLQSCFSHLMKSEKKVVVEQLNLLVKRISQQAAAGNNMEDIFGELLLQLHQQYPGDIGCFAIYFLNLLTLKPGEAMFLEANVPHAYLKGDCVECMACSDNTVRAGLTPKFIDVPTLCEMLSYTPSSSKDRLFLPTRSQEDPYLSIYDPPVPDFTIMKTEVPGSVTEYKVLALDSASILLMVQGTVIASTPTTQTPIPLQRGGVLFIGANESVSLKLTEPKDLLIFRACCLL
In the case of `O=C(Cc1cccc2ccccc12)Nc1ccc(OC(F)F)c(Cl)c1`, the inhibition is reported as 10% (inactive). With `COc1ccc(S(=O)(=O)N2CCOC2CNC(=O)C(=O)NCCc2ccc(OC)c(OC)c2)cc1C` (stereo unspecified) the inhibition was 52.2% (active). With `COc1ccc(/C=N/c2c(-c3ccc(OC)cc3)nc3n2CCS3)cc1` the inhibition was 57.2% (active). `CCN(CC)c1ccc(C=Nc2ccc(C)cc2)c(O)c1` was tested, and the inhibition was 57% (active). `COc1ccc(N)c2c1C(=O)c1ccccc1C2=O` was tested, and the inhibition was 23.8% (inactive). In the case of `COc1ccc(N(C)S(=O)(=O)c2cccc(C(=O)NCC3CCCO3)c2)cc1` (stereo unspecified), the inhibition is reported as -3.8% (inactive). In the case of `COc1cccc(CN(c2ccc3c(c2)CCC3)S(=O)(=O)c2ccc(-n3cnnn3)c(OC)c2)c1`, the inhibition is reported as -3.4% (inactive). With `CC(C)NC(=S)Nc1ccc2[nH]c(=O)[nH]c2c1` the inhibition was -22% (inactive). With `COc1ccc(Cl)cc1NC(=O)NC1CCCCC1` the inhibition was -2.2% (inactive). `CCCC(=O)c1ccc(N2CCN(S(=O)(=O)c3ccccc3)CC2)c(F)c1` was tested, and the inhibition was 9.7% (inactive). With `Cc1ccc(NC(=O)c2ccn(C)n2)c(Br)c1` the inhibition was 6% (inactive). In the case of `NC(=O)c1cccc(N=Cc2cc(Cl)cc(Cl)c2O)c1`, the inhibition is reported as 55.3% (active). With `Cc1ccc2cccc(N=Cc3c(C)[nH]n(-c4ccccc4)c3=O)c2n1` the inhibition was -9.8% (inactive). In the case of `COC(=O)c1ccc(CC(=O)c2ccc(O)cc2O)o1`, the inhibition is reported as -59.1% (inactive). In the case of `Cc1c(Br)c([N+](=O)[O-])nn1CC(=O)NCCc1c[nH]c2ccccc12`, the inhibition is reported as 6.1% (inactive). In the case of `COc1cc(C2CC(=O)N3CN(c4ccccc4C)CSC3=C2C#N)cc(OC)c1OC` (stereo unspecified), the inhibition is reported as 11.4% (inactive). In the case of `COCCN(CCOC)Cc1c(O)ccc2c3c(c(=O)oc12)CCC3`, the inhibition is reported as 50.9% (active). With `C=CCNC(=S)Nc1cccc(N)c1` the inhibition was 57.6% (active). `O=C(O)[C@H]1CCCC[C@H]1C(=O)Nc1cc([N+](=O)[O-])ccc1F` was tested, and the inhibition was -7.1% (inactive). In the case of `O=C1c2ccccc2-c2onc3c(Oc4ccccc4)cc(O)c1c23`, the inhibition is reported as -4.7% (inactive). For `NC(=O)CSc1cn(Cc2ccc(F)cc2)c2ccccc12`, the inhibition was 12.6% (inactive). For `CC(C)(C)NC(=S)NCc1ccc2c(c1)OCO2`, the inhibition was -10.4% (inactive). In the case of `CC1(C)CC(=O)C2=C(C1)OC(N)=C(C#N)C2c1ccccc1[N+](=O)[O-]` (stereo unspecified), the inhibition is reported as 47.5% (inactive). For `c1ccc2sc(N3CCOCC3)nc2c1`, the inhibition was -4.3% (inactive). With `CC(C)c1ccc(/C=N/Nc2cc(N3CCOCC3)nc(N3CCOCC3)n2)cc1` the inhibition was 68.6% (active). With `CCc1ccc(OCC(=O)N(C)CCC#N)c(Br)c1` the inhibition was 3.1% (inactive). `Cc1cccc(-n2nc3c(c2NC(=O)c2ccc(Br)o2)CSC3)c1` was tested, and the inhibition was -0.5% (inactive). `O=C(O)c1cc(-c2ccccc2)n(-c2ccc(Cl)cc2)n1` was tested, and the inhibition was -7.9% (inactive). In the case of `O=C(c1nc2ncccn2n1)N1CCN(c2ccc(F)cc2)CC1`, the inhibition is reported as 15% (inactive). `Cc1ccc(-c2nnc(-c3ccccc3)c(-c3ccccc3)n2)cc1` was tested, and the inhibition was -0.5% (inactive). In the case of `COc1ccc(NC(=O)c2cccc(S(=O)(=O)N3CCOCC3)c2)cn1`, the inhibition is reported as -1.9% (inactive). In the case of `Cc1nc(N2CCN(S(=O)(=O)c3cccc4nonc34)CC2)c2c3c(sc2n1)CCCC3`, the inhibition is reported as 14.8% (inactive). `Cc1ccccc1Nc1c([N+](=O)[O-])ccc2c1=NC1(CCCCC1)N=2` was tested, and the inhibition was 38.7% (inactive). For `CC1CCN(C(=O)CSc2nnc(CNc3ccc(F)cc3)n2Cc2ccco2)CC1`, the inhibition was 10.7% (inactive). With `COc1ccc(C(=O)CCN2CCN(c3ccccc3F)CC2)cc1` the inhibition was 17.7% (inactive). `C/C(CC(=O)Nc1ccccn1)=N\NC(=O)C(=O)Nc1ccccc1C` was tested, and the inhibition was 13% (inactive). For `CC(C)CN(C(=O)CN1CCN(c2ccc(F)cc2)CC1)c1c(N)n(CC(C)C)c(=O)[nH]c1=O`, the inhibition was -8.7% (inactive). With `Oc1ccc(N=Nc2c(O)ccc3ccccc23)cc1` the inhibition was 20.8% (inactive). In the case of `Cc1nc(-c2ccccc2)nc2[nH]c(C(C)C)cc(=O)c12`, the inhibition is reported as 16.9% (inactive). In the case of `CN1CCOCCOCCN(C)C(=O)N2CCOCCOCCN(CCOCC2)C1=O`, the inhibition is reported as 3% (inactive). `Cc1ccc(NC(=O)CSc2nnc(C(F)(F)F)n2C)cc1[N+](=O)[O-]` was tested, and the inhibition was 2.1% (inactive). With `O=C(CCN1C(=O)C2C3C=CC(C4CC34)C2C1=O)Oc1ccccc1` (stereo unspecified) the inhibition was -3.5% (inactive). `CCCCCC(=O)NC(CC(=O)OC)c1ccc2c(c1)OCO2` (stereo unspecified) was tested, and the inhibition was 2.2% (inactive). `Cc1ccc(NS(=O)(=O)Cc2ccccc2)nc1` was tested, and the inhibition was 16.5% (inactive). `COCc1nnc(NC(=O)c2ccccc2[N+](=O)[O-])s1` was tested, and the inhibition was -1.2% (inactive). With `O=c1oc2c(O)c(O)cc3c(=O)oc4c(O)c(O)cc1c4c23` the inhibition was 61.2% (active). In the case of `NC(=O)c1cccc(S(=O)(=O)N2CC(c3ccccc3)CC2=O)c1` (stereo unspecified), the inhibition is reported as 5.1% (inactive). In the case of `Cc1cc(C)c(NC(=O)COC(=O)Cc2ccsc2)c(C)c1`, the inhibition is reported as -8.2% (inactive). `Cc1ccc2cc(CN(Cc3ccccc3)Cc3nnnn3C3CCCC3)c(=O)[nH]c2c1` was tested, and the inhibition was 5.3% (inactive). `CC(C)Cn1nc(NC(=O)C2CCCO2)c2cc3ccccc3nc21` (stereo unspecified) was tested, and the inhibition was 6.4% (inactive). `COC(=O)c1ccc(N2CCOCC2)c(F)c1` was tested, and the inhibition was -3.2% (inactive). With `O=C1C=C(Nc2ccc(Cl)cc2)CC(c2ccco2)C1` (stereo unspecified) the inhibition was 5.8% (inactive). In the case of `COc1ccc(S(=O)(=O)N2CCOC2CNC(=O)C(=O)NCCc2ccc(OC)c(OC)c2)cc1` (stereo unspecified), the inhibition is reported as -0.2% (inactive). `CN(C)/C=C1/Oc2c(ccc3ccccc23)C1=O` was tested, and the inhibition was 59.2% (active). In the case of `CC1CCCC(NC(=O)CC2Nc3ccccc3NC2=O)C1C` (stereo unspecified), the inhibition is reported as -4.1% (inactive). For `Cc1ccc(N=Cc2sccc2C)cc1C`, the inhibition was 8.8% (inactive). With `CC(C)c1cc(NC(=O)c2ccccc2)cc(C(C)C)c1O` the inhibition was 8.4% (inactive). In the case of `COc1ccc2nc3ccccc3nc2c1NC(=O)c1ccccc1Cl`, the inhibition is reported as 51.5% (active). For `N#Cc1c2c(c(NCc3cccnc3)n3c1nc1ccccc13)CCC2`, the inhibition was 11.3% (inactive). For `CCOc1cc(C2C(C#N)=C(N)Oc3n[nH]c(-c4ccncc4)c32)cc([N+](=O)[O-])c1O` (stereo unspecified), the inhibition was 24.5% (inactive). For `COc1cc(C2C3C(=O)N(Cc4ccccc4)C(=O)C3ON2c2ccccc2)cc(OC)c1O` (stereo unspecified), the inhibition was 54.2% (active). For `C=CCNC(=S)Nc1cccc2ccccc12`, the inhibition was 14.3% (inactive). With `COc1ccc(OC)c(C2CC(=O)N3CN(c4ccccc4)CSC3=C2C#N)c1` (stereo unspecified) the inhibition was -38.7% (inactive). `CN(C)CCCN1C(=O)c2cccc3c([N+](=O)[O-])ccc(c23)C1=O` was tested, and the inhibition was 29.6% (inactive). `N#C/C=C\Oc1ccc(Cl)cc1N` was tested, and the inhibition was 57.9% (active). For `O=C1CN(CC(=O)N2CCCCC2)c2ccccc2O1`, the inhibition was 51.6% (active). In the case of `CCn1c(SCC(=O)N/N=C/C=C/c2ccco2)nnc1-c1ccccc1`, the inhibition is reported as -8.3% (inactive). `CCOc1ccc(NC(=O)c2ccc(NC(=S)NC3CCCCC3)cc2)cc1` was tested, and the inhibition was 52.6% (active). For `C=CCNC(=S)N1CCN(c2ncc3c(=O)c(C(=O)O)cn(CC)c3n2)CC1`, the inhibition was 14.8% (inactive). For `COc1ccc(NC(=S)Nc2ccc(OC(F)F)cc2)cn1`, the inhibition was 58.2% (active). With `COc1cc(C)c(NC(=S)Nc2cccc(Cl)c2)cc1OC` the inhibition was 24.5% (inactive). With `CC(C)c1cccc(C(C)C)c1NC(=O)COC(=O)c1ccc(OCC(=O)Nc2cccc(C(F)(F)F)c2)cc1` the inhibition was 10.7% (inactive). For `N=C(N)Cc1ccccc1Sc1ccccc1`, the inhibition was -7.9% (inactive). With `CC1=CC(=O)C=C(C)C1=NOc1ccccc1[N+](=O)[O-]` the inhibition was 54.8% (active). In the case of `COCCn1c(C)cc(C(=O)COc2cccnc2[N+](=O)[O-])c1C`, the inhibition is reported as 59.4% (active). For `CC(=O)Nc1ccc(N=Cc2ccc(OCc3ccccc3)cc2)cc1`, the inhibition was 10.3% (inactive). `CCc1ccc(O)c(N=Cc2cccc(C)c2O)c1` was tested, and the inhibition was 17.4% (inactive). With `CCN(CC)c1ccc(/C=N/Nc2ccccc2)c(O)c1` the inhibition was -21.9% (inactive). For `O=C1CCCC(O)=C1C=NCc1ccccc1`, the inhibition was -2.2% (inactive). For `Cc1cccc(NC(=O)Cn2nnc(-c3ccc(CN4CCCC4)cc3)n2)c1C`, the inhibition was 0.5% (inactive). `CCOc1ccc(N(CC(=O)N/N=C/c2cccnc2)S(C)(=O)=O)cc1` was tested, and the inhibition was -3.8% (inactive). With `CCC(C)NS(=O)(=O)c1ccc(F)c(C(=O)Nc2c(F)cc(F)cc2Br)c1` (stereo unspecified) the inhibition was -19.4% (inactive). For `Cc1c(Cc2ccccc2)c(=O)oc2c(CN(C)C)c(O)c(Cl)cc12`, the inhibition was 7.5% (inactive). With `Cc1ccc(S(=O)(=O)/N=C2/C=C(Sc3ncn[nH]3)C(=O)c3ccccc32)cc1` the inhibition was 88.3% (active). In the case of `O=C(Cc1c[nH]c2ccccc12)NCc1ccccc1F`, the inhibition is reported as 7.1% (inactive). `CC(C)(C)N(NC(=O)OCc1ccccc1)C(=O)c1ccccc1` was tested, and the inhibition was 2.3% (inactive). In the case of `CN1C(=O)CC(Nc2cccc3cccc(N)c23)C1=O` (stereo unspecified), the inhibition is reported as 49.7% (inactive). For `O=S(=O)(Nc1ccc(N2CCOCC2)cc1)c1ccc(Cl)s1`, the inhibition was -4.9% (inactive). In the case of `Cc1csc(/C(C#N)=N/O)n1`, the inhibition is reported as 8.3% (inactive). With `Oc1c(C(Nc2nc3ccccc3s2)c2ccco2)ccc2cccnc12` (stereo unspecified) the inhibition was 34.8% (inactive). For `c1ccc(OCCCc2nc(-c3cccnc3)no2)cc1`, the inhibition was -2.4% (inactive). For `CCC(NC(=O)C1CCC1)c1ccc(C)cc1` (stereo unspecified), the inhibition was 3.8% (inactive). With `Oc1ccc(/C=N/NC(=S)Nc2cccnc2)cc1O` the inhibition was 6.3% (inactive). In the case of `Oc1ccc(COCc2ccccc2)c2cccnc12`, the inhibition is reported as 46.2% (inactive). For `C/C(=C\C(=S)Nc1ccccc1)Nc1cccc2ccccc12`, the inhibition was 60.8% (active). In the case of `CCc1c(C)c(C#N)c2nc3ccccc3n2c1NCc1ccco1`, the inhibition is reported as -6.6% (inactive).
